These results are taken from PubChem BioAssay (EPA / NIEHS).

What all share (conditions): mRNA level, 48 h; actives raise or lower the signal
Read-out in experiment [1]: ATP-citrate lyase (ACLY), ACLY (gene 47)
Nature of the experiment: LTEA_HepaRG_ACLY: Life Technologies and Expression Analysis (LTEA) Assay for ATP-citrate lyase (ACLY) using HepaRG (AID 2283466). The method, boiled down: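 Differentiated human HepaRG cells in serum-free induction medium exposed 48 h, in duplicate, to eight half-log concentrations from 100 uM top in 0.5% DMSO; ACLY mRNA measured by qRT-PCR, normalized to ACTB, GAPDH, POLR2A, fitted bidirectionally versus DMSO.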

Read-out in experiment [2]: Peroxisomal acyl-coenzyme A oxidase 1 (ACOX1) gene, ACOX1 (gene 51)
Nature of the experiment: LTEA_HepaRG_ACOX1: Life Technologies and Expression Analysis (LTEA) Assay for Peroxisomal acyl-coenzyme A oxidase 1 (ACOX1) gene using HepaRG (AID 2283467). The method, boiled down:
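Differentiated human HepaRG cells were exposed in duplicate for 48 h in serum-free induction medium to eight half-log concentrations up to 100 uM in 0.5% DMSO. ACOX1 mRNA was then quantified by TaqMan qRT-PCR, normalized to ACTB, GAPDH and POLR2A.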

Read-out in experiment [3]: Alkaline Phosphatase, Placental (ALPP) gene, ALPP (gene 250)
Nature of the experiment: LTEA_HepaRG_ALPP: Life Technologies and Expression Analysis (LTEA) Assay for Alkaline Phosphatase, Placental (ALPP) gene using HepaRG (AID 2283468). The method in brief: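 Expression of ALPP was quantified by qRT-PCR against three housekeeping genes in human HepaRG cultures treated for 48 h with an eight-point concentration series up to 100 uM. Activity in either direction was fitted relative to 0.5% DMSO.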

Read-out in experiment [4]: Bcl-2 (BAD) gene, BAD (gene 572)
Nature of the experiment: LTEA_HepaRG_BAD: Life Technologies and Expression Analysis (LTEA) Assay for Bcl-2 (BAD) gene using HepaRG (AID 2283469). The method, boiled down:
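Differentiated human HepaRG cells in serum-free induction medium were exposed in duplicate for 48 h to eight concentrations (top 100 uM, half-log steps, 0.5% DMSO). BAD mRNA was quantified by qRT-PCR normalised to ACTB, GAPDH and POLR2A, with bidirectional fitting versus DMSO.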

Read-out in experiment [5]: Bcl-2 (BAX) gene, BAX (gene 581)
Briefly: LTEA_HepaRG_BAX: Life Technologies and Expression Analysis (LTEA) Assay for Bcl-2 (BAX) gene using HepaRG (AID 2283470). The method, boiled down: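 HepaRG (human liver), 48 h exposure, duplicate wells. 8-pt curve, half-log from 100 uM, 0.5% DMSO. BAX transcript by TaqMan qRT-PCR; ACTB/GAPDH/POLR2A normalization; gain or loss vs DMSO baseline.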

Read-out in experiment [6]: adenosine kinase (ADK) gene, ADK (gene 132)
Briefly: LTEA_HepaRG_ADK: Life Technologies and Expression Analysis (LTEA) Assay for adenosine kinase (ADK) gene using HepaRG (AID 2283471). The method in brief:
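Differentiated HepaRG cells dosed 48 h in serum-free induction medium, 0.5% DMSO vehicle, eight half-log concentrations from 100 uM, in duplicate. ADK mRNA by TaqMan qRT-PCR normalised to ACTB, GAPDH, POLR2A; bidirectional fit versus DMSO.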

Read-out in experiment [7]: Alpha-fetoprotein (AFP) gene, AFP (gene 174)
Briefly: LTEA_HepaRG_AFP: Life Technologies and Expression Analysis (LTEA) Assay for Alpha-fetoprotein (AFP) gene using HepaRG (AID 2283472). The method in brief:
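HepaRG, single lot; 48 h post-plating -> serum-free induction medium; cpd 8-pt, 100 uM top, half-log, 0.5% DMSO, duplicate, 48 h. RNA -> qRT-PCR AFP, norm ACTB/GAPDH/POLR2A. Bidirectional fit vs DMSO.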

Read-out in a further experiment: BCL2L11 (gene 10018)
Briefly: LTEA_HepaRG_BCL2L11: Life Technologies and Expression Analysis (LTEA) Assay for Bcl-2 (BCL2L11) gene using HepaRG (AID 2283473). The method in brief: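 Cells were plated, cultured 48 h, switched to serum-free induction medium, then dosed in duplicate for 48 h at eight half-log concentrations up to 100 uM. Lysates underwent RNA isolation and TaqMan qRT-PCR; gain or loss versus DMSO was fitted.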

Read-out in experiment [8]: Apolipoprotein A-V (APOA5) gene, APOA5 (gene 116519)
Briefly: LTEA_HepaRG_APOA5: Life Technologies and Expression Analysis (LTEA) Assay for Apolipoprotein A-V (APOA5) gene using HepaRG (AID 2283474). The method, boiled down: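 Human liver HepaRG cells are treated 48 h with test chemicals (100 uM top, half-log dilutions, 0.5% DMSO). APOA5 mRNA induction or loss is measured by qRT-PCR relative to vehicle.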

Read-out in experiment [9]: Apoptosis regulator Bcl-2 (Homo sapiens) (UniProt P10415)
Briefly: LTEA_HepaRG_BCL2: Life Technologies and Expression Analysis (LTEA) Assay for Bcl-2 gene using HepaRG (AID 2283475). The method, boiled down: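 HepaRG, plated 48 h then switched to serum-free induction medium; dosed 48 h, 8 conc. (max 100 uM, half-log steps), duplicate, 0.5% DMSO. Lysis in RLT, RNA isolated, TaqMan qRT-PCR for BCL2; ACTB/GAPDH/POLR2A normalisation; bidirectional fit vs DMSO.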

Read-out in experiment [10]: Bcl-2 (BID) gene, BID (gene 637)
Nature of the experiment: LTEA_HepaRG_BID: Life Technologies and Expression Analysis (LTEA) Assay for Bcl-2 (BID) gene using HepaRG (AID 2283476). The method in brief:
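Transcript levels of BID, measured by qRT-PCR and normalized to three housekeeping genes, were fitted bidirectionally against DMSO controls. Cells were HepaRG, dosed 48 h at up to 100 uM.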

Read-out in a further experiment: Caspase-3 (Homo sapiens) (UniProt P42574)
Briefly: LTEA_HepaRG_CASP3: Life Technologies and Expression Analysis (LTEA) Assay for cysteine-aspartic acid protease (CASP3) using HepaRG (AID 2283477). The method, boiled down: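 In HepaRG liver cells dosed for 48 h at up to 100 uM (eight-point, duplicate), CASP3 expression changes are scored by qRT-PCR. Activity is fitted in both directions with 0.5% DMSO as baseline.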

Read-out in experiment [11]: Cytochrome P450 (CYP24A1), CYP24A1 (gene 1591)
Briefly: LTEA_HepaRG_CYP24A1: Life Technologies and Expression Analysis (LTEA) Assay for Cytochrome P450 (CYP24A1) using HepaRG (AID 2283478). The method in brief: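 Human liver HepaRG cultures receive each chemical for 48 h across an eight-point half-log series topping at 100 uM in 0.5% DMSO. Induction or suppression of CYP24A1 mRNA is scored relative to vehicle after housekeeping-gene normalization.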

Read-out in experiment [12]: Cytochrome P450 (CYP1A2), CYP1A2 (gene 1544)
Nature of the experiment: LTEA_HepaRG_CYP1A2: Life Technologies and Expression Analysis (LTEA) Assay for Cytochrome P450 (CYP1A2) using HepaRG (AID 2283479). The method, boiled down:
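Assesses CYP1A2 mRNA in human HepaRG liver cells after 48 h chemical exposure at up to 100 uM. Values come from qRT-PCR with bidirectional curve fitting relative to DMSO.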

Read-out in experiment [13]: cysteine-aspartic acid protease (CASP8), CASP8 (gene 841)
Nature of the experiment: LTEA_HepaRG_CASP8: Life Technologies and Expression Analysis (LTEA) Assay for cysteine-aspartic acid protease (CASP8) using HepaRG (AID 2283480). The method in brief: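 Differentiated human HepaRG cells, plated 48 h then switched to serum-free induction medium, were exposed in duplicate for 48 h to 8 half-log concentrations up to 100 uM in 0.5% DMSO. CASP8 mRNA was quantified by qRT-PCR, normalized to ACTB/GAPDH/POLR2A.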

Read-out in experiment [14]: Cytochrome P450 (CYP2B6), CYP2B6 (gene 1555)
Nature of the experiment: LTEA_HepaRG_CYP2B6: Life Technologies and Expression Analysis (LTEA) Assay for Cytochrome P450 (CYP2B6) using HepaRG (AID 2283481). The method, boiled down:
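Using 48 h treatment of HepaRG cells in serum-free induction medium, concentrations spanned half-log steps from 100 uM in 0.5% DMSO vehicle. CYP2B6 mRNA induction or loss is scored by qRT-PCR against DMSO.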

Read-out in experiment [15]: Cytochrome P450 2C19 (Homo sapiens) (UniProt P33261)
Nature of the experiment: LTEA_HepaRG_CYP2C19: Life Technologies and Expression Analysis (LTEA) Assay for CYP2C19 using HepaRG (AID 2283482). The method in brief:
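Human HepaRG liver cells received test chemicals for 48 h (highest 100 uM, half-log dilutions in 0.5% DMSO). CYP2C19 mRNA induction or loss is read by multiplexed qRT-PCR and fitted in both directions versus vehicle.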

Read-out in the next experiment: CYP2C8 (gene 1558)
Nature of the experiment: LTEA_HepaRG_CYP2C8: Life Technologies and Expression Analysis (LTEA) Assay for CYP2C8 using HepaRG (AID 2283483). The method in brief: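 Differentiated human HepaRG cells were exposed for 48 h in serum-free induction medium to eight half-log concentrations up to 100 uM in 0.5% DMSO, in duplicate. CYP2C8 mRNA was measured by TaqMan qRT-PCR, normalized to ACTB, GAPDH and POLR2A, and fitted bidirectionally against DMSO.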

Read-out in the next experiment: CYP2C9 (gene 1559)
Briefly: LTEA_HepaRG_CYP2C9: Life Technologies and Expression Analysis (LTEA) Assay for CYP2C9 using HepaRG (AID 2283484). The method, boiled down: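 Differentiated human HepaRG cells were exposed 48 h in serum-free induction medium to eight half-log concentrations up to 100 uM in 0.5% DMSO. CYP2C9 mRNA was measured by qRT-PCR, normalized to ACTB, GAPDH and POLR2A, and fitted bidirectionally against DMSO.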

Read-out in another experiment: CYP2E1 (gene 1571)
Briefly: LTEA_HepaRG_CYP2E1: Life Technologies and Expression Analysis (LTEA) Assay for CYP2E1 using HepaRG (AID 2283485). The method in brief: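 Human liver line HepaRG, plated 48 h, then serum-free induction medium + chemical x 48 h; 8-pt CRC from 100 uM, half-log, 0.5% DMSO, n=2. Readout: CYP2E1 mRNA qRT-PCR vs ACTB/GAPDH/POLR2A; bidirectional fit vs DMSO.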

Molecules are shown by their SMILES. Calls of active or inactive are those of the source. How the source made its calls: active means hit-call score of the fitted dose curve at least 0.9, where 1 is the maximum; inactive means score below 0.9.

Sequence of Caspase-3 (Homo sapiens) (P42574 whole entry, looked up): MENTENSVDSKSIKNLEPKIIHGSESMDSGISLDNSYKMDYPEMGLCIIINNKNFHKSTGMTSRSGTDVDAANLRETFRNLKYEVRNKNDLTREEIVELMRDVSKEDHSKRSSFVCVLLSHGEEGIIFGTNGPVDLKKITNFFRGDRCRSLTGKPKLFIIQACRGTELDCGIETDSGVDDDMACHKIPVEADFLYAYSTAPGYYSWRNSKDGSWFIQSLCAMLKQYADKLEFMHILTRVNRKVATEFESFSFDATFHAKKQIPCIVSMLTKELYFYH
Sequence of Cytochrome P450 2C19 (Homo sapiens) (P33261 whole entry, looked up): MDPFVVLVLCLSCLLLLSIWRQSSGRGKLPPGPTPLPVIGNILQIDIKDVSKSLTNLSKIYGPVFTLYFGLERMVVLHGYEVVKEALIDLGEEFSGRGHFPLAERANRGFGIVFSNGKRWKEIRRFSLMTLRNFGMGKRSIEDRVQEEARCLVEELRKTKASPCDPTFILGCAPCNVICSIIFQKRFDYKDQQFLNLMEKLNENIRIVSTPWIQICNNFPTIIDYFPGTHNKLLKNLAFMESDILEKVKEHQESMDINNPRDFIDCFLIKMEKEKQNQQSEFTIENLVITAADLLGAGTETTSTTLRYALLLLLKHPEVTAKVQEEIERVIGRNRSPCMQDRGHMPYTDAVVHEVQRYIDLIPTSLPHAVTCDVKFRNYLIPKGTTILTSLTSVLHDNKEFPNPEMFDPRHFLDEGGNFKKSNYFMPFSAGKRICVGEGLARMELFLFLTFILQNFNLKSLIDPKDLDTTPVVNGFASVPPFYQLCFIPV
Sequence of Apoptosis regulator Bcl-2 (Homo sapiens) (P10415 whole entry, looked up): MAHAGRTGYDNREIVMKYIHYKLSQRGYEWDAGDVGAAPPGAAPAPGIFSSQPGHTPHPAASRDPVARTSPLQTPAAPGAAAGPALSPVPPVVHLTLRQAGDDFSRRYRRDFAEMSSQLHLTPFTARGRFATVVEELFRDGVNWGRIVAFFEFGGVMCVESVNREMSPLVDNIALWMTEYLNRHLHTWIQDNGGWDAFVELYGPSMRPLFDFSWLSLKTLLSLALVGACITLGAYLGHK

Broadly, the AC50 is the concentration giving half of the maximal activity seen. Turning to `O=C(O)C(F)(F)C(F)(F)C(F)(F)C(F)(F)C(F)(F)C(F)(F)C(F)(F)C(F)(F)F`, the compound was called inactive (in experiment [1]; in [4]; in experiment [6]; in experiment [10]; with Caspase-3 (Homo sapiens); in experiment [11]). Also, the result in experiment [13] was inactive. In addition, the AC50 is 90.4 µM (active) in experiment [2]; 50 µM (active) in [3]; 76.3 µM (active) in [5]; 78.4 µM (active) in [7]; 50 µM (active) with BCL2L11 (gene 10018); 82 µM (active) in experiment [8]. Besides, the AC50 is 73.6 µM (active) in [9]; 83.6 µM (active) in experiment [12]; 82.4 µM (active) in experiment [14]; 87.1 µM (active) in [15]; 80 µM (active) with CYP2C8 (gene 1558); 80.5 µM (active) in the experiment with CYP2C9 (gene 1559). Further, in the experiment with CYP2E1 (gene 1571), the AC50 is 93.9 µM (active).

`Clc1ccc(C(Cl)(Cl)Cl)cc1`: the call in [1], in experiment [2], in experiment [3], in [4], in experiment [5] and in experiment [6] was inactive. The compound was called inactive (in [7]; with BCL2L11 (gene 10018); in experiment [8]; in [9]; in experiment [10]; with Caspase-3 (Homo sapiens)). Besides, the outcome (in experiment [11]; in [12]; in experiment [13]; in experiment [14]; in [15]; with CYP2C8 (gene 1558)) was inactive. Further, the result in the experiment with CYP2C9 (gene 1559) and in the experiment with CYP2E1 (gene 1571) was inactive.

`CC(c1ccc(O)cc1)(c1ccc(O)cc1)c1ccc(O)cc1`: the AC50 was 61.6 µM (active) in [1]; 70.5 µM (active) in experiment [2]; 0.895 µM (active) in experiment [3]; 75.7 µM (active) in experiment [6]; 82.2 µM (active) with BCL2L11 (gene 10018); 3.86 µM (active) in [10]. Also, the AC50 with Caspase-3 (Homo sapiens) is 87.5 µM (active); in experiment [12] it was 21.8 µM (active); in experiment [14], 31.3 µM (active); in [15], 29 µM (active); in the experiment with CYP2C9 (gene 1559), 50 µM (active); with CYP2E1 (gene 1571), 80.5 µM (active). Besides, the result in [4], in experiment [5], in experiment [7], in [8], in [9] and in experiment [11] was inactive. Besides, the result (in experiment [13]; with CYP2C8 (gene 1558)) was inactive.
